High-throughput results: PubChem, several laboratories
HMGR II inh = E. faecalis class II HMG-CoA reductase inhibition; purified E. faecalis HMGR, NADPH absorbance 340 nm kinetic; inhibition, % at 10 µM; 0.41% of 190,000 active; AID 1066;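 active = inhibition above a set limit, the median over all tested compounds plus 3 SD, cut at about 9.5% in these data; inconclusive = no clear call, values can overlap the other calls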;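 note: enzyme runs in reverse so mevalonate oxidation gives rising NADPH absorbance; 0% = complete reaction with DMSO and 100% = background rate lacking mevalonate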
ROMK mod = modulators of human ROMK potassium channel; P48048; Tet-inducible ROMK, thallium flux fluorescence; actives lie on both sides; 2% of 130,000 active; AID 1918; B-score at 10 µM;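 active = signal ratio slope over the read window, or its plate-corrected B-score, at least 3 SD from the plate mean, either direction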;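 note: B-score of the F/F0 ratio slope over 7 to 12 s after thallium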
Target sequence (P48048 whole entry, looked up): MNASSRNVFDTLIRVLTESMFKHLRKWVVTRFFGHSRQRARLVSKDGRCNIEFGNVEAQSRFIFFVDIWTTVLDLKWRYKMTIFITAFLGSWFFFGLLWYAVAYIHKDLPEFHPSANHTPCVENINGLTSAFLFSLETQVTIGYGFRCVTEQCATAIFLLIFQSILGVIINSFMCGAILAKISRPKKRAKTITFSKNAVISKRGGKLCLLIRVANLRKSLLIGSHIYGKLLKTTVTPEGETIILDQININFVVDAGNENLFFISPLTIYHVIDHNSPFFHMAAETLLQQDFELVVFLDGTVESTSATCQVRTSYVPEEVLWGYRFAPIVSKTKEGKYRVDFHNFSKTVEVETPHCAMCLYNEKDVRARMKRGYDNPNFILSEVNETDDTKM
Calpain2 inh = calpain II (pig) inhibition; purified calpain II, fluorogenic peptide substrate, 30 min; inhibition, % at 16 µM; 0.37% of 220,000 active;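 active = inhibition above about 50%, limit read from the data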
14-3-3 Bad inh = disrupts binding of bovine 14-3-3 zeta to phospho-Bad peptide | P63103 | TR-FRET 14-3-3zeta/Dy647-pBad peptide displacement, 1 h | inhibition, % at 21.7 µM | 0.71% of 220,000 active;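 active = inhibition above about 70%, limit read from the data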;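 note: 0% = full 14-3-3 plus peptide FRET controls and 100% = background without 14-3-3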
Target sequence (P63103 whole entry, looked up): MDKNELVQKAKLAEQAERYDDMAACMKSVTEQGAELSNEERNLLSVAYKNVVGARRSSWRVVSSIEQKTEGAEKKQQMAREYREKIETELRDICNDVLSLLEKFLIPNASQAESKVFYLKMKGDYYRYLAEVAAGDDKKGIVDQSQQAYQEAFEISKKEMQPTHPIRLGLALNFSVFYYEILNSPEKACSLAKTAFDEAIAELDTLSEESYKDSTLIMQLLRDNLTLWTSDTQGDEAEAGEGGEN
zVAD death inh = L929 zVAD cell death inhibition | L929 zVAD necroptosis rescue, ATP luminescence, 24 h; with zVAD 60 µM | viability rescue, % at 10 µM | 0.38% of 220,000 active | AID 1377;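 active = activation, scaled between plate controls, above about 75%, limit read from the data; inactive = activation under that limit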;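 note: 0% = zVAD with DMSO and 100% = DMSO alone without zVAD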
TNF necrop inh = TNF-alpha cell death inhibition in Jurkat FADD-/- cells; 0.068% of 220,000 active; Jurkat FADD-/- TNF necroptosis rescue, ATP luminescence, 24 h; 0 = TNF only, 100 = no-TNF cells; activation (protection from cell death), % at 10 µM;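 active = activation, meaning protection from cell death, of at least 50% relative to plate controls; inactive = activation below 50%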;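 note: necroptosis triggered by 40 ng/mL TNF-alpha added together with compound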
ROMK retest = confirmation of human ROMK potassium channel modulators | shares compounds with ROMK mod | ROMK thallium flux, fluorescence ratio; hits give low values | normalized thallium flux (F/F0 slope) at 10 µM | 54% of 3,000 active;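 active = Flux at 10 µM at least 3 SD below or above vehicle control mean in one or both replicates; inconclusive = no clear call, values can overlap the other calls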
Numbers without * were called inactive; u = inconclusive; x = no result shown. A selection: hits, their analogues and other compounds. The true share with any hit is near 3%.

SMILES	HMGR II inh	ROMK mod	Calpain2 inh	14-3-3 Bad inh	zVAD death inh	TNF necrop inh	ROMK retest
Cc1ccc2[nH]c3c(N4CCN(Cc5ccccc5)CC4)ncnc3c2c1	0.8	-0.652	-189.7	-3.0	2.4	-7.3	x
COc1ccc(NS(=O)(=O)c2ccc(NC(=O)c3cnn4c(C(F)F)cc(-c5ccc(C)cc5)nc34)cc2)cc1	-6.6	x	-252.5	-8.2	-0.1	-3.3	x
COc1ccc(Oc2ccc(S(=O)(=O)N3CCCCC3)cc2S(=O)(=O)N2CCCCC2)cc1	x	-5.71*	-7.2	-2.7	1.4	7.0	0.0466*
Cc1ccc2cc3c(N)c(C(=O)N4CC(=O)Nc5ccccc54)sc3nc2c1	-8.9	x	0.7	29.8	-0.1	-16.7	0.0465*
CCCCCOc1ccc(Br)cc1CSC(=N)N	-1.6	x	22.3	0.4	-0.4	-4.8	0.0421*
COc1ccc(/C=N/NC(=O)CCc2n[nH]c(=O)[nH]c2=O)cc1OC	-0.4	x	2.5	-5.0	0.9	-0.4	x
COc1ccc(-c2noc(CSc3nnc(-c4ccncc4)n3-c3ccc(F)cc3)n2)cc1OC	-1.3	x	-43.5	-4.3	-0.4	0.4	0.0819
N#C/C(=C/c1ccncc1)c1nc2ccccc2s1	-0.5	-3.47*	14.6	-6.2	-0.7	-13.8	0.0529*
COc1ccc(C(CNC(=O)c2cc3ccccc3cc2OC)N2CCCC2)cc1 (centres undefined)	-2.6	-3.1*	-30.4	-0.4	-0.2	2.3	0.0619*
Cc1cc(C(=O)CSc2nc3ccccc3c(=O)[nH]2)c(C)n1CC1CCCO1 (centres undefined)	-3.8	-1.32	-20.2	-15.1	0.2	0.0	x
CN(c1ccccc1)S(=O)(=O)c1cccc(NC(=O)c2ccncc2)c1	x	x	-24.2	-2.5	-1.2	-4.8	0.0805
CN(C)CCCN1C(=O)c2cccc3c([N+](=O)[O-])ccc(c23)C1=O	-1.3	-4.8*	-378.2	8.4	14.7	-27.1	0.038*
N#C/C(=N\Nc1cccc(Cl)c1)C(=O)c1ccccc1	-0.1	-1.91	-62.4	3.2	0.6	-5.7	x
O=[N+]([O-])c1cc(-c2nnc(C34CC5CC(CC(C5)C3)C4)o2)cc([N+](=O)[O-])c1	3.6	x	17.8	6.9	0.3	-6.1	x
O=C(Nc1ccc(OC(F)(F)F)cc1)c1[nH]ncc1[N+](=O)[O-]	-1.8	-0.947	7.8	-14.0	2.8	0.2	x
CCOc1cc(/C=C(\C#N)C(N)=O)ccc1OS(=O)(=O)c1ccccc1	1.6	-4.95*	3.2	-14.4	0.4	0.1	0.0329*
O=C(CN1C(=O)c2ccccc2C1=O)Nc1cccc(S(=O)(=O)Nc2ccccc2Cl)c1	1.4	-1.21	-9.2	4.1	0.2	1.4	x
CCc1nnc(NC(=O)C2CCC(CNc3c(N4CCCCC4)c(=O)c3=O)CC2)s1 (centres undefined)	x	-11.9*	21.8	2.6	0.5	1.4	0.0862
CCN(CC)S(=O)(=O)c1ccc(N2CCOCC2)c(NC(=O)C23CC4CC(CC(Cl)(C4)C2)C3)c1	3.2	-3.47*	-4.6	-22.2	0.8	3.9	0.0608*
Cc1ccccc1N/C(=C(/C(Cl)=C(Cl)Cl)[N+](=O)[O-])n1nnc2ccccc21	-1.4	0.054	1.4	53.8	0.7	0.1	x
CC(C)=NNc1nc2c(c(=O)[nH]c(=O)n2C)n1CCc1ccccc1	0.1	-1.67*	-26.4	-11.7	0.1	-2.5	0.0732
COc1cccc(N2CCN(c3ncnc4c3[nH]c3ccc(F)cc34)CC2C)c1 (centres undefined)	-3.7	-2.95*	-21.3	-4.3	6.1	-26.7	0.057*
Cc1c(C(=O)O)oc2ccc(S(=O)(=O)NCc3ccc4c(c3)OCO4)cc12	-3.0	x	-3.1	30.7	-0.1	-0.2	0.0746
COc1cc(C2C(C#N)=C(N)Oc3c2ccc2ccccc32)ccc1OCC(=O)Nc1ccc(C)cc1 (centres undefined)	0.7	-0.541	-80.2	-3.4	8.8	-1.4	x
Cc1ccc(S(=O)(=O)NC(=O)NCc2ccc3c(c2)OCO3)cc1	-3.0	1.47	-41.9	-1.1	0.9	-1.4	0.0736
SMILES	HMGR II inh	ROMK mod	Calpain2 inh	14-3-3 Bad inh	zVAD death inh	TNF necrop inh	ROMK retest
S=C(NCc1ccc2c(c1)OCO2)NC1CC1	2.7	-19.2*	-2.4	-8.0	1.2	-0.7	0.0886
CCOC(=O)C1CCCN(c2ncnc3c2oc2ccccc23)C1 (centres undefined)	0.9	x	-11.1	82.7*	0.4	-7.8	0.0544*
Cc1ccc(NC(=O)c2ccccc2O)cc1	-1.2	x	-12.5	1.5	0.0	-2.6	0.0651*
CC1=C(C#N)C(/C=N/OCc2ccc(F)cc2Cl)CC(=O)N1 (centres undefined)	-2.3	0.405	-27.4	-4.0	0.0	0.2	x
CCCCn1c(Oc2ccc(C(=O)OC)cc2)nc2c1c(=O)n(C)c(=O)n2C	-7.5	-3.65*	26.7	-5.6	-0.7	-1.9	0.0605*
COc1cc(OC)cc(C(=O)NNC(=S)NC2CC2)c1	-4.0	-0.409	4.6	-6.4	0.3	0.0	x
COc1cc(/C=N/N=C(N)N)ccc1OCc1ccccc1Cl	-0.8	-3.72*	12.5	-17.9	-4.0	-17.1	0.0553*
Cn1cc(S(=O)(=O)N2CCN(c3cccc(Cl)c3)CC2)c(=O)n(C)c1=O	x	-0.329	20.8	1.7	0.0	-0.2	x
CCCOC(=O)c1cc(-c2ccc(C=O)o2)ccc1Cl	2.3	x	3.2	0.3	0.7	1.1	0.103*
CCN(CC)C(=O)c1cc([N+](=O)[O-])cc2c1-c1ccc([N+](=O)[O-])cc1C2=C(C#N)C#N	x	x	-0.6	6.3	1.3	-31.3	x
Cc1cc2c(cc1S(=O)(=O)Nc1cccc(F)c1C)NC(=O)CO2	-3.5	-1.98	7.2	-9.0	0.5	-1.3	x
O=C(Nc1cccc2cccnc12)C1CCCC1	-2.3	x	27.4	10.8	-0.2	0.1	x
O=C(Oc1c(-c2ccccc2)c(=O)n2c3c(cccc13)CC2)c1ccc(F)cc1	x	x	-7.0	2.1	-0.5	-2.4	x
CC(=O)Oc1ccccc1C1OC(=O)c2ccccc2N1C(C)=O (centres undefined)	-10.7	0.912	-25.4	1.8	-0.3	-3.5	0.0867
Cn1c(C2=C(O)CN(Cc3ccccc3)C2=N)[n+](C)c2ccccc21	0.5	0.622	-31.4	-6.4	1.7	1.5	x
CCCN(C(=O)CSc1nnnn1C)C1CCS(=O)(=O)C1 (centres undefined)	-9.0	-0.137	-30.1	-12.1	12.6	0.4	0.0796
CC1(C)CNC(=O)c2sc(NC(=O)c3ccccc3Cl)nc2C1	-7.2	-0.318	-2.3	-8.2	1.3	-0.2	0.0757
O=C(CCl)N(c1ccc(Cl)cc1)c1c[nH]c2ccccc12	-5.1	-2.22	-1.9	3.6	-0.8	-25.5	0.0557*
